Test results: the supplement of paper PMC12645437, “Orthogonal IMiD-Degron Pairs Induce Selective Protein Degradation in Cells” (ACS Chemical Biology, 2025)
The full ranking holds about 8,300 sequences; the median of “log2 fold change of degron read counts, EGFP-low vs EGFP+ sorted cells (limma voom), compound-induced degradation” is about -1.1, and the highest 2% start at about 3.2. Shown is part of a subset that was picked to be rich in the highest values.

T1: CRBN, Q96SW2
T1 chain: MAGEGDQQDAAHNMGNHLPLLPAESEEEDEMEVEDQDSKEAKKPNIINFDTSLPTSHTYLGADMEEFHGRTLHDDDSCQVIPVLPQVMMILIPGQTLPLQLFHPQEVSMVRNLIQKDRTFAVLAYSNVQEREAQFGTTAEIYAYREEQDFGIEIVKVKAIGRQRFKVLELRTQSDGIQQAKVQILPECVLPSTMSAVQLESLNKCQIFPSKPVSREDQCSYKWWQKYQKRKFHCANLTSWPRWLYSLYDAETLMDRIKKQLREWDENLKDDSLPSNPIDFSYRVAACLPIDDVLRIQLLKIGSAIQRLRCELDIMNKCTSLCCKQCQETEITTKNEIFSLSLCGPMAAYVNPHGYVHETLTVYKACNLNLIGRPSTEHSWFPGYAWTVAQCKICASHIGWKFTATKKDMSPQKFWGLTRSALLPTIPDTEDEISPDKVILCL


Target: T1, CRBN, Q96SW2
Test: log2 fold change of degron read counts, EGFP-low vs EGFP+ sorted cells (limma voom), compound-induced degradation; higher = more compound-induced degradation of the degron-EGFP fusion; degrons are variants of IKZF1/3 zinc finger 2; compound dose not given here
Settings: Jurkat, 18 h
[1] = compound: compound 19 (5-tert-butyl-thalidomide)
[2] = compound: compound 22 (5-morpholino-thalidomide)
[3] = compound: compound 33 (diphenyl IMiD analogue)
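Note: pooled lentiviral library of zinc finger degron-EGFP fusions in mCherry-positive Jurkat cells, FACS-sorted after compound exposure, with degron abundance counted by next-generation sequencing.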

Sequence | log2 fold change of degron read counts [1] | log2 fold change of degron read counts [2] | log2 fold change of degron read counts [3] | log2 fold change of degron read counts (compound: thalidomide)
FTCEICGRVFTQKGNLLRHIKL [46F_47T_49E_50I_52G_53R_54V_55F_67L_, Q9UKT9] | -2.27 | -1.55 | -0.702 | -0.137
FRCPICGRLFTQKGNLLRHIKL [46F_47R_49P_50I_52G_53R_54L_55F_67L_, Q9UKT9] | -1.83 | -0.827 | 0.758 | 0.687
FDCPICGRMFTQKGNLLRHIKL [46F_47D_49P_50I_52G_53R_54M_55F_67L_, Q9UKT9] | -0.392 | -0.463 | 1.09 | 1.7
FRCNQCGHRFTQKGNLLRHIKL [46F_47R_49N_50Q_52G_53H_54R_55F_67L_, Q9UKT9] | -2.19 | -2.67 | -2.63 | -2.17
FNCEVCGACFTQKGNLLRHIKL [46F_47N_49E_50V_52G_53A_54C_55F_67L_, Q9UKT9] | 2.1 | 0.177 | 0.1 | -0.55
FWCEVCGACFTQKGNLLRHIKL [46F_47W_49E_50V_52G_53A_54C_55F_67L_, Q9UKT9] | 3.64 | 3.77 | 2.8 | 1.25
FCCEVCGACFTQKGNLLRHIKL [46F_47C_49E_50V_52G_53A_54C_55F_67L_, Q9UKT9] | 2.54 | 2.27 | 2.88 | 2.26
FGCEVCGACFTQKGNLLRHIKL [46F_47G_49E_50V_52G_53A_54C_55F_67L_, Q9UKT9] | 3.58 | 2.6 | 1.86 | 0.497
FECEVCGACFTQKGNLLRHIKL [46F_47E_49E_50V_52G_53A_54C_55F_67L_, Q9UKT9] | 0.0523 | -1.58 | 1.91 | 2.18
FFCEVCGACFTQKGNLLRHIKL [46F_47F_49E_50V_52G_53A_54C_55F_67L_, Q9UKT9] | 3.55 | 3.51 | 2.56 | 1.24
FACEVCGACFTQKGNLLRHIKL [46F_47A_49E_50V_52G_53A_54C_55F_67L_, Q9UKT9] | 3.76 | 2.16 | 1.45 | 0.401
FKCEVCGACFTQKGNLLRHIKL [46F_47K_49E_50V_52G_53A_54C_55F_67L_, Q9UKT9] | -0.0189 | -2.37 | -2.27 | -0.751
FHCEVCGACFTQKGNLLRHIKL [46F_47H_49E_50V_52G_53A_54C_55F_67L_, Q9UKT9] | 2.22 | 2.25 | 1.49 | 0.274
FDCEVCGACFTQKGNLLRHIKL [46F_47D_49E_50V_52G_53A_54C_55F_67L_, Q9UKT9] | 0.736 | -1.47 | 0.552 | -0.0895
LECNQCGFWCTQKGNLLRHIKL [46L_47E_49N_50Q_52G_53F_54W_55C_67L_, Q9UKT9] | -1.99 | -1.69 | -1.79 | -1.63
FYCDICGAVFTQKGNLLRHIKL [46F_47Y_49D_50I_52G_53A_54V_55F_67L_, Q9UKT9] | 2.92 | 2.45 | 1.34 | -1.18

Sequence | log2 fold change of degron read counts [1] | log2 fold change of degron read counts [2] | log2 fold change of degron read counts [3] | log2 fold change of degron read counts (compound: thalidomide)
FCCNQCGRTFTQKGNLLRHIKL [46F_47C_49N_50Q_52G_53R_54T_55F_67L_, Q9UKT9] | -2.96 | -2.98 | -2.8 | -2.49
FKCNQCGRHFTQKGNLLRHIKL [46F_47K_49N_50Q_52G_53R_54H_55F_67L_, Q9UKT9] | -2.42 | -3.25 | -2.92 | -2.39
FICEICGAFFTQKGNLLRHIKL [46F_47I_49E_50I_52G_53A_54F_55F_67L_, Q9UKT9] | -1.14 | 0.177 | 1.46 | 0.874
FECSVCGHCFTQKGNLLRHIKL [46F_47E_49S_50V_52G_53H_54C_55F_67L_, Q9UKT9] | -2.85 | -3.1 | -2.83 | -3.04
FCCNVCGAVFTQKGNLLRHIKL [46F_47C_49N_50V_52G_53A_54V_55F_67L_, Q9UKT9] | -1.07 | -0.182 | 1.49 | -0.139
FVCNQCGHYFTQKGNLLRHIKL [46F_47V_49N_50Q_52G_53H_54Y_55F_67L_, Q9UKT9] | -3.08 | -3.34 | -2.73 | -2.44
FFCNQCGHDFTQKGNLLRHIKL [46F_47F_49N_50Q_52G_53H_54D_55F_67L_, Q9UKT9] | -3.06 | -4.05 | -2.94 | -2.8
FICEVCGACFTQKGNLLRHIKL [46F_47I_49E_50V_52G_53A_54C_55F_67L_, Q9UKT9] | -0.743 | 2.1 | 2.52 | 2.75
FMCEVCGACFTQKGNLLRHIKL [46F_47M_49E_50V_52G_53A_54C_55F_67L_, Q9UKT9] | -0.094 | 0.00255 | 2.45 | 1.45
FTCEVCGACFTQKGNLLRHIKL [46F_47T_49E_50V_52G_53A_54C_55F_67L_, Q9UKT9] | 1.37 | 2.52 | 2.51 | 2.66
FLCEVCGACFTQKGNLLRHIKL [46F_47L_49E_50V_52G_53A_54C_55F_67L_, Q9UKT9] | 0.437 | -0.686 | 1.57 | 1.59
FYCEVCGACFTQKGNLLRHIKL [46F_47Y_49E_50V_52G_53A_54C_55F_67L_, Q9UKT9] | 3.74 | 3.85 | 3.1 | 1.37
FSCEVCGACFTQKGNLLRHIKL [46F_47S_49E_50V_52G_53A_54C_55F_67L_, Q9UKT9] | 3.26 | 2.28 | 2.54 | 1.34
FVCEVCGACFTQKGNLLRHIKL [46F_47V_49E_50V_52G_53A_54C_55F_67L_, Q9UKT9] | -0.0594 | 1.78 | 2.4 | 2.7
FRCEVCGACFTQKGNLLRHIKL [46F_47R_49E_50V_52G_53A_54C_55F_67L_, Q9UKT9] | -0.334 | -0.2 | 1.72 | 1.5
FQCEVCGACFTQKGNLLRHIKL [46F_47Q_49E_50V_52G_53A_54C_55F_67L_, Q9UKT9] | 0.807 | 2.69 | 2.23 | 3.69
